Drawing on paper PMC7862700, “An all-to-all approach to the identification of sequence-specific readers for epigenetic DNA modifications on cytosine”, this text covers binding signal for one sequence.

Holding throughout (assay): DAPPL (digital affinity profiling via proximity ligation, sequencing); 10 mM Tris-HCl pH 7.5, 50 mM NaCl, 1 mM DTT, 4% glycerol, room temperature, 30 min; GST-TFs on glutathione beads, 16-mer random dsDNA library, 0.1% formaldehyde crosslink after washing; high values mean tight binding
What all share (conditions): protein: recombinant; tags: N-terminal GST; dsDNA, one strand shown

The target of one assay is T1, FLI1 (Homo sapiens, UniProt Q01543 1-452).
T1 sequence: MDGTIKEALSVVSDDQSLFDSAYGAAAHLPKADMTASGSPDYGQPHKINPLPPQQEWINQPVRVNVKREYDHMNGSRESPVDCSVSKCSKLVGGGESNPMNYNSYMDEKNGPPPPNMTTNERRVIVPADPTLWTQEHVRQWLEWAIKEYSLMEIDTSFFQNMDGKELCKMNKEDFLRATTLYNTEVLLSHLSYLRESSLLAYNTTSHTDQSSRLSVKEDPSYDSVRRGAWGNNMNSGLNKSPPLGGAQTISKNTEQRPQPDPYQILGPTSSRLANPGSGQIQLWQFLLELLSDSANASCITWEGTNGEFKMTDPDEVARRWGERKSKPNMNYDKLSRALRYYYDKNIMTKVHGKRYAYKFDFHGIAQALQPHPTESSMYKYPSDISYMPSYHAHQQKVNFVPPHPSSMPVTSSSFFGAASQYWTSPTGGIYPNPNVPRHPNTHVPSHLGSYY
The method in brief:
(§1)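 A tag-only sample was pooled with DNA-barcoded human transcription factors that had been expressed in yeast as GST fusions and captured on glutathione beads. The pools were incubated for 30 min at room temperature with 200 nmole of a random double-stranded 16-mer DNA library in Tris/NaCl/DTT/glycerol buffer, then washed, crosslinked with 0.1% formaldehyde, proximity-ligated (BsaI/T4 ligase, 1 h, 37 °C), PCR-amplified and sequenced on an Illumina NextSeq500. Binding signal is each hexamer's read frequency for a factor divided by its frequency for the tag-only sample.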

For a further assay, the target named is T2, ELK1 (Homo sapiens, UniProt P19419 1-428).
T2 sequence: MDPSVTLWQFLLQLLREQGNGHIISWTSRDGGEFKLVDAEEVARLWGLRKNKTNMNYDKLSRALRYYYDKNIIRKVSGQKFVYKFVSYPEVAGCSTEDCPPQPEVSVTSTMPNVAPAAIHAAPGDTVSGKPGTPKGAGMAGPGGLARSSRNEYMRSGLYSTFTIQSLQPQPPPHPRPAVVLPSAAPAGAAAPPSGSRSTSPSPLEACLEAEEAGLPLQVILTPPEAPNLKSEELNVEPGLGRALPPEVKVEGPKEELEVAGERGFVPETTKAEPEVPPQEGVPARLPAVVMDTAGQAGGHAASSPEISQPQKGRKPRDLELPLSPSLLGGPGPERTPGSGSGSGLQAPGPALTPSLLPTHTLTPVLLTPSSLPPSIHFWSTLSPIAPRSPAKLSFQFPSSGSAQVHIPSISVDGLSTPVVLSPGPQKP
The essentials:
as §1

A further assay addresses T3, GABPA (Homo sapiens, UniProt Q06546 1-454).
T3 sequence: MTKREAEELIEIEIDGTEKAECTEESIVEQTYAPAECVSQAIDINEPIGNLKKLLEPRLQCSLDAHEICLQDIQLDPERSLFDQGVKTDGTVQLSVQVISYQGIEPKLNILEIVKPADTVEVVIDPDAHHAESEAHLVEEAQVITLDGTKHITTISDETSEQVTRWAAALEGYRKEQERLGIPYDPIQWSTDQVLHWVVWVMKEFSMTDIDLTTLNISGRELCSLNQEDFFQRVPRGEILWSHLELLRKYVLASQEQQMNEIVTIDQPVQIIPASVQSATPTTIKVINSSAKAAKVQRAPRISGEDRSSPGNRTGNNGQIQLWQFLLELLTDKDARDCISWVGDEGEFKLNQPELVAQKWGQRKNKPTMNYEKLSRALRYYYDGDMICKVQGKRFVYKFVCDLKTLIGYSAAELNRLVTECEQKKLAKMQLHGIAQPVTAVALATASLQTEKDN
The method in brief: as §1

Another assay addresses T4, ERG (Homo sapiens, UniProt P11308 1-479).
T4 sequence: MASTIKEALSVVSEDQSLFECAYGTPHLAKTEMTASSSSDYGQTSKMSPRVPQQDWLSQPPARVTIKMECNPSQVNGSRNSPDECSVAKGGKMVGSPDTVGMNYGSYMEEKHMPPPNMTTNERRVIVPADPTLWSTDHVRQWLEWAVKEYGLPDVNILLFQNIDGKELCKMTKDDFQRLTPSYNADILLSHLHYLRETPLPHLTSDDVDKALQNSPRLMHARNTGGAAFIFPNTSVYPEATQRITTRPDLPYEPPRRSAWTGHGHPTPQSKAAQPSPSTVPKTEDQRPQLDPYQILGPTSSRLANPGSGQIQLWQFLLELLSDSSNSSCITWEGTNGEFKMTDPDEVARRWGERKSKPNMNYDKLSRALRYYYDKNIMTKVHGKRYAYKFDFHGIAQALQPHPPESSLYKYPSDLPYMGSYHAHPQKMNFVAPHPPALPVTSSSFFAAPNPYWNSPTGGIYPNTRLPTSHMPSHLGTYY
The essentials: as §1

The next assay has as its target ELF1 (Homo sapiens, UniProt P32519 1-619). The essentials: as §1
Another assay concerns the target T5, EHF (Homo sapiens, UniProt Q9NZC4 1-300).
T5 sequence: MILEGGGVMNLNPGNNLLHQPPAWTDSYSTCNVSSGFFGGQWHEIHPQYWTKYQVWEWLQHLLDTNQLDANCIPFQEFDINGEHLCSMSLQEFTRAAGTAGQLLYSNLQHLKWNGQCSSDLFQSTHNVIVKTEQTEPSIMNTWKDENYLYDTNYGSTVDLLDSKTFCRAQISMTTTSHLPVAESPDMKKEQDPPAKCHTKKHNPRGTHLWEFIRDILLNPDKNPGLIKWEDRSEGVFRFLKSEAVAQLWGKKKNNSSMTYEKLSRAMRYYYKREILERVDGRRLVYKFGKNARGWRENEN
The essentials:
as §1

The target in a further assay is SPI1 (Homo sapiens, UniProt P17947 1-270). The method in brief:
as §1

The target in the next assay is SPIB (Homo sapiens, UniProt Q01892 1-262). The method in brief:
as §1

The target of a further assay is T6, FEV (Homo sapiens, UniProt Q99581 1-238).
T6 sequence: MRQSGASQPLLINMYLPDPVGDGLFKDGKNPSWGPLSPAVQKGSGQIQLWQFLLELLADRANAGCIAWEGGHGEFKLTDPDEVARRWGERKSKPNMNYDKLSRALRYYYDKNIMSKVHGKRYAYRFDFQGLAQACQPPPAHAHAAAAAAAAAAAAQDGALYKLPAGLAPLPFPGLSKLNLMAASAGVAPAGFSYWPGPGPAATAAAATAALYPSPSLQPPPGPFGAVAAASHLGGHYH
The essentials: as §1

In a further assay the target is ETV5 (Homo sapiens, UniProt P41161 1-510). The method in brief:
as §1

In a further assay the target is ELF4 (Homo sapiens, UniProt Q99607 1-663). The essentials:
as §1

In another assay the target is ETV1 (Homo sapiens, UniProt P50549 1-477). The essentials: as §1
The next assay has as its target T7, ERF (Homo sapiens, UniProt P50548 1-548).
T7 sequence: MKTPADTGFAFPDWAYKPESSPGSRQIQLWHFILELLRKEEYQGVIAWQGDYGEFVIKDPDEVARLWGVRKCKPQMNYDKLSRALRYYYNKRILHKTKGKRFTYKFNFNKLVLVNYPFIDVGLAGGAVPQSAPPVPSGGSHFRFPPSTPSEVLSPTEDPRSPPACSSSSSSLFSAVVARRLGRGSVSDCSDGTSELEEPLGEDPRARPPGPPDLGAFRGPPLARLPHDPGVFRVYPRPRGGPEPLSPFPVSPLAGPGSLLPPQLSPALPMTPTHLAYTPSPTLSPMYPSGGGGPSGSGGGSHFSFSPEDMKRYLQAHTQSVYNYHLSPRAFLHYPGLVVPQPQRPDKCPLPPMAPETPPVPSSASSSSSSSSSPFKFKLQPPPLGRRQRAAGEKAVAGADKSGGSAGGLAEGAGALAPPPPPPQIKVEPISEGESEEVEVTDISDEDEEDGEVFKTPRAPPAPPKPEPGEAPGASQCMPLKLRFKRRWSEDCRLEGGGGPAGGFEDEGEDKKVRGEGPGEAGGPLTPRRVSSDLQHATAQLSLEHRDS
The method in brief:
as §1

Another assay has as its target T8, ETV3L (Homo sapiens, UniProt Q6ZN32 1-361).
T8 sequence: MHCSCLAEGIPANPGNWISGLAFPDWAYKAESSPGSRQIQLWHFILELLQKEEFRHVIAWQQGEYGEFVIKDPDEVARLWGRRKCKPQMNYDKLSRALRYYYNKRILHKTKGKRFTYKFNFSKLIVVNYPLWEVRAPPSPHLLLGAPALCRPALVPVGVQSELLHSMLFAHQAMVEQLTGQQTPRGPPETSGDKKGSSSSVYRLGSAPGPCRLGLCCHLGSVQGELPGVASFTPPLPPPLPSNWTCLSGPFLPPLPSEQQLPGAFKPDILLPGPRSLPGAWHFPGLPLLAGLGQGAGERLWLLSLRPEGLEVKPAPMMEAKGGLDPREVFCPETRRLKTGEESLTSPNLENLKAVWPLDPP
The method in brief: as §1

The next assay addresses T9, ETS2 (Homo sapiens, UniProt P15036 1-469).
T9 sequence: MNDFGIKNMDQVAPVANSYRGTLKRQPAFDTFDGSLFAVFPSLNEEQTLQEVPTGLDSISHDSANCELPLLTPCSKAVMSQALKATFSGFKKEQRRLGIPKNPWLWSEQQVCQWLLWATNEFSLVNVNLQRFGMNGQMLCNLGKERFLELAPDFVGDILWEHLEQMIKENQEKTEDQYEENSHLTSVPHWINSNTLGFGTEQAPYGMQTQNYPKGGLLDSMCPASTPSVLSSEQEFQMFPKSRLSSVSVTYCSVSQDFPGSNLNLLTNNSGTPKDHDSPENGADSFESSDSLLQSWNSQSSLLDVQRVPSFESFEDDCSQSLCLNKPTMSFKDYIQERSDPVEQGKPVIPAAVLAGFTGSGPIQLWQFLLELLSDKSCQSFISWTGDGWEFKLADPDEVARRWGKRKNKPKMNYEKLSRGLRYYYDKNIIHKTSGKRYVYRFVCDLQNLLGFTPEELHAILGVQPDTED
The method in brief: as §1

The target of another assay is T10, SPDEF (Homo sapiens, UniProt O95238 1-335).
T10 sequence: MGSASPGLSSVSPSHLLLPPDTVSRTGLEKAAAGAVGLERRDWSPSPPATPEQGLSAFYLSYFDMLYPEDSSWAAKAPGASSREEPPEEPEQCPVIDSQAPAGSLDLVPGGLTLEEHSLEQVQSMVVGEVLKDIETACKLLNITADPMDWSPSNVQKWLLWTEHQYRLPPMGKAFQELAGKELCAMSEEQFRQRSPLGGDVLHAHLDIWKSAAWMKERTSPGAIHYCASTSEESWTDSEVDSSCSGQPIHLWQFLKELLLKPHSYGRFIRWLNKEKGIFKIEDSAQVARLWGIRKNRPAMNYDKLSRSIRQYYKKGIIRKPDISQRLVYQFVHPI
The essentials:
as §1

Another assay addresses T11, ELF5 (Homo sapiens, UniProt Q9UKW6-2 1-255).
T11 sequence: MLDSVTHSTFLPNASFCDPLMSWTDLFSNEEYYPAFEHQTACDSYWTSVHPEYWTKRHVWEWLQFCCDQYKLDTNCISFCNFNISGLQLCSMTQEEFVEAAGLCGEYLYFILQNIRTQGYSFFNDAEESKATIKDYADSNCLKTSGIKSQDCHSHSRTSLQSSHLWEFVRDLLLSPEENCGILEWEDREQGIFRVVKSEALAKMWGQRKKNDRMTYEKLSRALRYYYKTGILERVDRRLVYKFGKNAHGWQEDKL
The essentials: as §1

A further assay addresses T12, ETV3 (Homo sapiens, UniProt P41162-2 1-143).
T12 sequence: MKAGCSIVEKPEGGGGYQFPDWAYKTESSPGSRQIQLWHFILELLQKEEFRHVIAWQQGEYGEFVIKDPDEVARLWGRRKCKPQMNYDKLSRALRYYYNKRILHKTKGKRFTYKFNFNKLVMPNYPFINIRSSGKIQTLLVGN
The method in brief:
as §1

Another assay addresses ETV6 (Homo sapiens, UniProt P41212 1-452). The method in brief:
as §1

Chain of ETV5 (P41161 whole entry): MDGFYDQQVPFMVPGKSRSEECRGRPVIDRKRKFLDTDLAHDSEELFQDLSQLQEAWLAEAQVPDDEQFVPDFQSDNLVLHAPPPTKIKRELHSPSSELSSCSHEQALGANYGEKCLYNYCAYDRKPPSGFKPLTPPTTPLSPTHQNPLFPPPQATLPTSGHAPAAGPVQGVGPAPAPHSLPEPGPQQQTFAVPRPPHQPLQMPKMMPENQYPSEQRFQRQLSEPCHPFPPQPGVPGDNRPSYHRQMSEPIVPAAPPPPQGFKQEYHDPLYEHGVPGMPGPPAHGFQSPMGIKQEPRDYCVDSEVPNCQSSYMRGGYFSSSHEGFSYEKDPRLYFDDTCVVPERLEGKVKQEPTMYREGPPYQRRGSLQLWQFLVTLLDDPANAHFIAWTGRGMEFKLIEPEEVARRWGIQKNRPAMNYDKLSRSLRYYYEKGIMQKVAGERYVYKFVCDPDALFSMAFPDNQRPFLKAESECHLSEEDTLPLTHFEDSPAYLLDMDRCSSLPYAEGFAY
Chain of ETV6 (P41212 whole entry): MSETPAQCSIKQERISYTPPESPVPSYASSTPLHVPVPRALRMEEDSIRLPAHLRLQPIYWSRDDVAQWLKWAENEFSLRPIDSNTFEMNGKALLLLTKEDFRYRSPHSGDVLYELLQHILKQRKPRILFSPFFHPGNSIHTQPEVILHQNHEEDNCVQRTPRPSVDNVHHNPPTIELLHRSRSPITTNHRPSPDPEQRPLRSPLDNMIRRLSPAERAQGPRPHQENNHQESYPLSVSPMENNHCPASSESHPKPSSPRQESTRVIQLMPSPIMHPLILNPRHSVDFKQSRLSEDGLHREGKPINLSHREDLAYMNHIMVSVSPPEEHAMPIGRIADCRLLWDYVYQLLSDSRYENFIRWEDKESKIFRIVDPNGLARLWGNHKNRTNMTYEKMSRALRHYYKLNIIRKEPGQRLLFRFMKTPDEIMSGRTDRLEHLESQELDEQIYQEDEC
Chain of ELF4 (Q99607 whole entry): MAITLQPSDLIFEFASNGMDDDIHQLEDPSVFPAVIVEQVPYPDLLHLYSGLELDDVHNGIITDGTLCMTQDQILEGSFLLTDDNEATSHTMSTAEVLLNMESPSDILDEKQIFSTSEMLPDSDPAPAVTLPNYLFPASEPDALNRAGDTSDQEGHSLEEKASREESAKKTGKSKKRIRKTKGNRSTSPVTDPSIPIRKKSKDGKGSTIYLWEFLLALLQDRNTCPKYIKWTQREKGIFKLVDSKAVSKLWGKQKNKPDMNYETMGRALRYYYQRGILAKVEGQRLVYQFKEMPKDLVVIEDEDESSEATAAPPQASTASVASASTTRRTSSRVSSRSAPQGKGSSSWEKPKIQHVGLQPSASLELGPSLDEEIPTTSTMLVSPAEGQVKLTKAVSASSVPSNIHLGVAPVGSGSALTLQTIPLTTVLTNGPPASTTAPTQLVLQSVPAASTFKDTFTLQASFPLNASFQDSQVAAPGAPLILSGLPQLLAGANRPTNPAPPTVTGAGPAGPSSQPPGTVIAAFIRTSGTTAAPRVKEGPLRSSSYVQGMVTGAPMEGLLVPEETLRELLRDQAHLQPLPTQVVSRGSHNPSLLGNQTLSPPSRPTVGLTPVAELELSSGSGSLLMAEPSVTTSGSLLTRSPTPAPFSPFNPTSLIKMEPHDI
Chain of ELF1 (P32519 whole entry): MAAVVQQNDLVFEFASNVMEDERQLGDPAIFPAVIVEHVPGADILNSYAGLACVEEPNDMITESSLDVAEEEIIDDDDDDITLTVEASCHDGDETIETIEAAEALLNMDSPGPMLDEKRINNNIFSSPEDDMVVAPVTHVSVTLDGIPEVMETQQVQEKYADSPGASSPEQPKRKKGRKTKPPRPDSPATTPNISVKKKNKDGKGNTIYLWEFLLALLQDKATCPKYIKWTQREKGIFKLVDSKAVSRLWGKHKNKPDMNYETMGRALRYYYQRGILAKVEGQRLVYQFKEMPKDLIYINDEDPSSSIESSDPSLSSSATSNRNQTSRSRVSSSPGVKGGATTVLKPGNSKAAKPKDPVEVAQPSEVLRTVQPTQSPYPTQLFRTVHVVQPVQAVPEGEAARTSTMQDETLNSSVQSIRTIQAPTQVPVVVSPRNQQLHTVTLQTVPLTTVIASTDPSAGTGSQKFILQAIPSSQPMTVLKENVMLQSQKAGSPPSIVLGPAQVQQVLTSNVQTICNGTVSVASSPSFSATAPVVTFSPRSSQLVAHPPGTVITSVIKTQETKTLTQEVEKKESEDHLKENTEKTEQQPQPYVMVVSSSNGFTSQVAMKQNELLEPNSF
Chain of SPIB (Q01892 whole entry): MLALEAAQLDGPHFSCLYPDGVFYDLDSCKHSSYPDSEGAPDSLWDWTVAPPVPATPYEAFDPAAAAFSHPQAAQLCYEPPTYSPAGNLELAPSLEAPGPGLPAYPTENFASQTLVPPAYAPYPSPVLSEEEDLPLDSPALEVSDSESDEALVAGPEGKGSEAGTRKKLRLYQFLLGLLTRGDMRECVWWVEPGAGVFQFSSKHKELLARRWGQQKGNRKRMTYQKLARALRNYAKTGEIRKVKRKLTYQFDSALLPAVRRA
Chain of ETV1 (P50549 whole entry): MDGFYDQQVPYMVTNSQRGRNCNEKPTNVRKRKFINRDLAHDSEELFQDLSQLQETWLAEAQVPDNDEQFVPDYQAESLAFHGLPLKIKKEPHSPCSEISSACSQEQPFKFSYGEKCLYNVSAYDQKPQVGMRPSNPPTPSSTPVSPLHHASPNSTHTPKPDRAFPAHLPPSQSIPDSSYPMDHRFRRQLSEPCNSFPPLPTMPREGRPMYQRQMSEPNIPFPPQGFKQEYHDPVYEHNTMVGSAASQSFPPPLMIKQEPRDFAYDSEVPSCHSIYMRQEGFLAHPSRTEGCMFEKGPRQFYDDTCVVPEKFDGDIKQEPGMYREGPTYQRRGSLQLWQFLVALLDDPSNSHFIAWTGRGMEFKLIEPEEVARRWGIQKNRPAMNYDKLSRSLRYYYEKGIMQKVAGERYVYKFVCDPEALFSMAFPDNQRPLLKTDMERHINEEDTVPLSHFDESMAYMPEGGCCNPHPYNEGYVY

With TGCCCA, the binding signal with FLI1 is 1.21 fold enrichment (6-mer frequency, TF over GST control); in the assay with ELK1 it was 1.23 fold enrichment (6-mer frequency, TF over GST control); with GABPA, 1.19 fold enrichment (6-mer frequency, TF over GST control); with ERG, 1.14 fold enrichment (6-mer frequency, TF over GST control); with ELF1 it was 1.16 fold enrichment (6-mer frequency, TF over GST control); in the assay with EHF, 1.08 fold enrichment (6-mer frequency, TF over GST control). The binding signal with SPI1 was 1.09 fold enrichment (6-mer frequency, TF over GST control); with SPIB, 1.12 fold enrichment (6-mer frequency, TF over GST control); with FEV, 1.21 fold enrichment (6-mer frequency, TF over GST control); with ETV5, 1.2 fold enrichment (6-mer frequency, TF over GST control); with ELF4 it was 1.2 fold enrichment (6-mer frequency, TF over GST control); with ETV1, 1.03 fold enrichment (6-mer frequency, TF over GST control). Further, the binding signal is 1.12 fold enrichment (6-mer frequency, TF over GST control) in the assay with ERF; 1.12 fold enrichment (6-mer frequency, TF over GST control) in the assay with ETV3L; 1.12 fold enrichment (6-mer frequency, TF over GST control) with ETS2; 1.12 fold enrichment (6-mer frequency, TF over GST control) in the assay with SPDEF; 1.01 fold enrichment (6-mer frequency, TF over GST control) with ELF5; 1.15 fold enrichment (6-mer frequency, TF over GST control) with ETV3. For the same sequence, in the assay with ETV6, the binding signal is 1.14 fold enrichment (6-mer frequency, TF over GST control).
